This note sets out measurements from ChEMBL document CHEMBL3988442, “University of Dundee, Small-Polar-MMV Screening Library” (2021).

For some assays here: Potency and affinity values are given separately.

Parameters in all cases: scale not given: direction of the effect not stated beside the values
The target in assay [1] is Protein translocase subunit SecA (Escherichia coli (strain K12)) (UniProt P10408). The assay is described as follows: Assay to Identify E. coli SecA ATPase Inhibitors. The assay is classed as functional. The note with it: 30 µM.
Chain of Protein translocase subunit SecA (Escherichia coli (strain K12)) (P10408 whole entry): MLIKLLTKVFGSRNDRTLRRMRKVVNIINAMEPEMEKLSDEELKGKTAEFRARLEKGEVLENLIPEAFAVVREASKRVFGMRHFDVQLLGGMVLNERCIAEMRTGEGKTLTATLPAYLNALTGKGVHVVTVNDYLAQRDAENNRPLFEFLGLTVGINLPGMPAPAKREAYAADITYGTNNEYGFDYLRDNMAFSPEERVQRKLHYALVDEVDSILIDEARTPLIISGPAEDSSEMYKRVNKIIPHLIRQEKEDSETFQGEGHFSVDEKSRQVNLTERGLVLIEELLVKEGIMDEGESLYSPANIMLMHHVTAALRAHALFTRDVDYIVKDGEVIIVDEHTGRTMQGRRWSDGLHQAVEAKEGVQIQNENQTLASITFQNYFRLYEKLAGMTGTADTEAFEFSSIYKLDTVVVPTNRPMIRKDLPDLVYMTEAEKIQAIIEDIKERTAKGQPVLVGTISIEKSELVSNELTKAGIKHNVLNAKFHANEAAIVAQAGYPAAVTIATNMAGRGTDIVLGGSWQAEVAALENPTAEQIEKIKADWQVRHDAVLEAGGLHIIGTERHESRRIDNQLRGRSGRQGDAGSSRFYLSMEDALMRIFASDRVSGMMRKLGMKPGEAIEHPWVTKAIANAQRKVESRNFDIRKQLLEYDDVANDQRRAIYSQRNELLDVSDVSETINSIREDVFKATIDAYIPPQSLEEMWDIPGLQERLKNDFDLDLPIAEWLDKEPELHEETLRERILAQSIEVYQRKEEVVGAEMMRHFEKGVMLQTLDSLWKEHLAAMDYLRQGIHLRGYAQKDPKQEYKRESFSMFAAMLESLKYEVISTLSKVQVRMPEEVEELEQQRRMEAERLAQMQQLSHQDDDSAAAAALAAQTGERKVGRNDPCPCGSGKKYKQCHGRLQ
Assay [2] has as its target T1, Ubiquitin-activating enzyme e1, putative (Leishmania donovani (strain BPK282A1)) (UniProt E9BSI1).
T1 sequence (whole entry): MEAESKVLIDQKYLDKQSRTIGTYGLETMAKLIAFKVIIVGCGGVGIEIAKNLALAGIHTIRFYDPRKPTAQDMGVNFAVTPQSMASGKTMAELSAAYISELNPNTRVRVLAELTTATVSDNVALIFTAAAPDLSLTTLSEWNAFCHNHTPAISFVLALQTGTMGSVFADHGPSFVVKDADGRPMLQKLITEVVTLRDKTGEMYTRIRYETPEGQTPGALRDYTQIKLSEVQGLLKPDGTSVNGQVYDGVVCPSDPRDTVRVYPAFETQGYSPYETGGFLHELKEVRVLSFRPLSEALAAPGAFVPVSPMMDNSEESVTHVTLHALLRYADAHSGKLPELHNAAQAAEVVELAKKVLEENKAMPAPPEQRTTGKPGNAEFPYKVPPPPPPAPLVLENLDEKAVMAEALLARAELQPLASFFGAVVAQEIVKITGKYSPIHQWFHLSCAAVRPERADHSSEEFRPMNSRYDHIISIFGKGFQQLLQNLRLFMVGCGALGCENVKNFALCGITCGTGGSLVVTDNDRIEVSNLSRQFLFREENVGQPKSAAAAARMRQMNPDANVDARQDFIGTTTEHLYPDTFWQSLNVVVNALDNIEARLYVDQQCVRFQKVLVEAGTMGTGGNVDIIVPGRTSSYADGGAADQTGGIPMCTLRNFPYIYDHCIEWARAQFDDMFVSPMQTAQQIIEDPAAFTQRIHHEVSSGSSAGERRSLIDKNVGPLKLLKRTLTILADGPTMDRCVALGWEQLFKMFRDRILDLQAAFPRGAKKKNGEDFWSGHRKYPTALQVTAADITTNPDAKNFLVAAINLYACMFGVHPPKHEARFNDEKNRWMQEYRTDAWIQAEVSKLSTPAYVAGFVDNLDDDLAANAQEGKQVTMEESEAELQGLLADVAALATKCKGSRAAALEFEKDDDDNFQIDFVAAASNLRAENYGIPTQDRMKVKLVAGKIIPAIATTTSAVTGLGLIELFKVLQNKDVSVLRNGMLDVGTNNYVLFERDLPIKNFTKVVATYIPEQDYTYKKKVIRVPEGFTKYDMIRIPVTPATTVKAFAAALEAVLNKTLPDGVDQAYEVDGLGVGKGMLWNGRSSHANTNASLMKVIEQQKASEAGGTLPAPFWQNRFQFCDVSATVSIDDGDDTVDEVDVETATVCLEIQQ
Description: Leishmania donovani Ubiquitin Activating Enzyme (LdE1). It is filed as functional. The note with it: 30 µM.

The target in assay [3] is AMP-activated protein kinase, AMPK (Homo sapiens) (UniProt P54646+O43741+P54619+Q9UGJ0+Q9Y478+Q13131+Q9UGI9). Description: AMP-dependent Kinase enzyme assay. An in vitro enzyme assay that detects ADP turnover that is directly proportional to AMPK activity. This uses naive AMPK that is activated during the assay with MK-8722. It is filed as functional. The note with it: 30 µM.

For assay [4], the target named is Sialic acid-binding Ig-like lectin 9 (Homo sapiens) (UniProt Q9Y336). Description: Hs-Siglec9 ALPHAscreen SOP 20170721. The note with it: 10 µM. On the technique in general: Bead proximity is the source of the signal in Alpha formats.
Chain of Sialic acid-binding Ig-like lectin 9 (Homo sapiens) (Q9Y336 whole entry): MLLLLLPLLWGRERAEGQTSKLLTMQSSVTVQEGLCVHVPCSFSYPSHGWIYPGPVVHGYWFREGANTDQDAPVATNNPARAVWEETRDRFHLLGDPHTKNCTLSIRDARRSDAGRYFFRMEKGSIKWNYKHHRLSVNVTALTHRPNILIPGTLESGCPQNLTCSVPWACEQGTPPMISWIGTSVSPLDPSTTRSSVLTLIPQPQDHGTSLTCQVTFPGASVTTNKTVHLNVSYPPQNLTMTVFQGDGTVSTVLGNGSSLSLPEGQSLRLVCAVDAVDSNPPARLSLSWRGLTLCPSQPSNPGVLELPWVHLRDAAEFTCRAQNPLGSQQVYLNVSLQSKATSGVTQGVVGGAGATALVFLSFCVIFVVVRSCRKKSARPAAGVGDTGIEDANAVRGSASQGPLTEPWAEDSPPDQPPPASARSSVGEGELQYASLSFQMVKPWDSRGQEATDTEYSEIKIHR
For the next assay, the system named is Trypanosoma cruzi. The assay is described as follows: Trypanosoma cruzi phosphomannomutase and mannose-1-phosphate guanylyltransferase assay. The assay is classed as functional. The note with it: 10 µM.
The target in assay [5] is T2, Arginase-2, mitochondrial (Homo sapiens) (UniProt P78540).
T2 sequence (whole entry): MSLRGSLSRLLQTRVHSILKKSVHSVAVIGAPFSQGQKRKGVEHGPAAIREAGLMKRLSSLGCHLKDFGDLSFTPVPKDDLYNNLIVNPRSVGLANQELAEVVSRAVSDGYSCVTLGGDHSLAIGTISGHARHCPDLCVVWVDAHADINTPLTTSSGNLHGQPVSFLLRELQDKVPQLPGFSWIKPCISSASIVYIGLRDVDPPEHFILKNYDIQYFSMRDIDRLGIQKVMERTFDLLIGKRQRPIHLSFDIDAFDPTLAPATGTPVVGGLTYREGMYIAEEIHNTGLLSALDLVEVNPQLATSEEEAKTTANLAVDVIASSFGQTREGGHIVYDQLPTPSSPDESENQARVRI
The assay is described as follows: in vitro enzyme assay to detect the production of urea directly proportional to the activity of Arginase II. Further: in the data most compounds retested in dose-response had high values. It is filed as functional. The note with it: 33.3 µM.

The target in assay [6] is T3, Proteasome subunit beta (Trypanosoma cruzi) (UniProt O96673).
T3 sequence (whole entry): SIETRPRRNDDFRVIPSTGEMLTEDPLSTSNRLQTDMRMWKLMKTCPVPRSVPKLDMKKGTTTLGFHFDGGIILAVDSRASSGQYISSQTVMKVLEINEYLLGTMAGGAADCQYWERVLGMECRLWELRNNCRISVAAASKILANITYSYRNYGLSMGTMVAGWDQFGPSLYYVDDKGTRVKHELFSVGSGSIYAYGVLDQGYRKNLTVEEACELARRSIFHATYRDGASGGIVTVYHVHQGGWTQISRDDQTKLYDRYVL
The assay is described as follows: Trypanosoma cruzi proteasome chymotrypsin-like activity (TcProtChymo) assay. Further: in the data most compounds retested in dose-response had high values. The assay is classed as functional. The note with it: 9.37 µM.

The species entered for a further assay is Homo sapiens. The assay is described as follows: To identify inhibition of the IFN signalling (Jak-Stat) pathway via expression of an eGFP reporter gene under the control of an IFN-stimulated response element (ISRE) containing MxA promoter. The assay is classed as functional. The note with it: 30 µM.
Assay [7] has as its target T4, Tyrosyl-tRNA synthetase, putative (Trypanosoma cruzi (strain CL Brener)) (UniProt Q4DSP6).
T4 sequence (whole entry): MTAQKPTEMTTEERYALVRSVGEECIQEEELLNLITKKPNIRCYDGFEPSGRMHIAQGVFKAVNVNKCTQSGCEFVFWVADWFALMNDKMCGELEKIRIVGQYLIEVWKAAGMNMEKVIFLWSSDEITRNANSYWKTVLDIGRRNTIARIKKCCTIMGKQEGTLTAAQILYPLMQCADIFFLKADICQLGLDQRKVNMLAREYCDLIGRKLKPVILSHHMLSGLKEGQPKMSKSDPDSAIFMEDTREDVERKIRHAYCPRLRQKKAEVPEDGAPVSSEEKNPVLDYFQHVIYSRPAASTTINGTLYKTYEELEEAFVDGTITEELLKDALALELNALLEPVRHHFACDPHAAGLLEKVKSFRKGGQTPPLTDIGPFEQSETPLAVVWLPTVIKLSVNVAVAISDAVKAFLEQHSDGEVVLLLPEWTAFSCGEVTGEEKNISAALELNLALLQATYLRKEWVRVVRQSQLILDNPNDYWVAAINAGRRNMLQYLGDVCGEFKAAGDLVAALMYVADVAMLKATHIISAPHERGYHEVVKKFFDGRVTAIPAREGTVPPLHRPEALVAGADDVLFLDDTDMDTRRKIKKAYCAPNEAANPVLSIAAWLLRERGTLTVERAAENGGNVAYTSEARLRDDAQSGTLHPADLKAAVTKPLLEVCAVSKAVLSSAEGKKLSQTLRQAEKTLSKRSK
The assay is described as follows: Trypanosoma cruzi tyrosyl tRNA synthetase (TcYRS) _High Tyrosine SOP. Further: in the data most compounds retested in dose-response had high values. It is filed as functional. The note with it: 30 µM.

Assay [8] concerns the target T4, Tyrosyl-tRNA synthetase, putative (Trypanosoma cruzi (strain CL Brener)). The assay is described as follows: Trypanosoma cruzi tyrosyl tRNA synthetase (TcYRS) SOP. The note with it: 30 µM. The assay is classed as functional.
Assay [9] concerns the target Chromo domain-containing protein 1 (Saccharomyces cerevisiae (strain ATCC 204508 / S288c) (Baker's yeast)) (UniProt P32657). The assay is described as follows: ScCHD-1 Enzyme Inhibition Assay. Further: in the data most compounds retested in dose-response had high values. The assay is classed as functional. The note with it: 30 µM.

Chain of Chromo domain-containing protein 1 (Saccharomyces cerevisiae (strain ATCC 204508 / S288c) (Baker's yeast)) (P32657 whole entry, the tested form may be a part): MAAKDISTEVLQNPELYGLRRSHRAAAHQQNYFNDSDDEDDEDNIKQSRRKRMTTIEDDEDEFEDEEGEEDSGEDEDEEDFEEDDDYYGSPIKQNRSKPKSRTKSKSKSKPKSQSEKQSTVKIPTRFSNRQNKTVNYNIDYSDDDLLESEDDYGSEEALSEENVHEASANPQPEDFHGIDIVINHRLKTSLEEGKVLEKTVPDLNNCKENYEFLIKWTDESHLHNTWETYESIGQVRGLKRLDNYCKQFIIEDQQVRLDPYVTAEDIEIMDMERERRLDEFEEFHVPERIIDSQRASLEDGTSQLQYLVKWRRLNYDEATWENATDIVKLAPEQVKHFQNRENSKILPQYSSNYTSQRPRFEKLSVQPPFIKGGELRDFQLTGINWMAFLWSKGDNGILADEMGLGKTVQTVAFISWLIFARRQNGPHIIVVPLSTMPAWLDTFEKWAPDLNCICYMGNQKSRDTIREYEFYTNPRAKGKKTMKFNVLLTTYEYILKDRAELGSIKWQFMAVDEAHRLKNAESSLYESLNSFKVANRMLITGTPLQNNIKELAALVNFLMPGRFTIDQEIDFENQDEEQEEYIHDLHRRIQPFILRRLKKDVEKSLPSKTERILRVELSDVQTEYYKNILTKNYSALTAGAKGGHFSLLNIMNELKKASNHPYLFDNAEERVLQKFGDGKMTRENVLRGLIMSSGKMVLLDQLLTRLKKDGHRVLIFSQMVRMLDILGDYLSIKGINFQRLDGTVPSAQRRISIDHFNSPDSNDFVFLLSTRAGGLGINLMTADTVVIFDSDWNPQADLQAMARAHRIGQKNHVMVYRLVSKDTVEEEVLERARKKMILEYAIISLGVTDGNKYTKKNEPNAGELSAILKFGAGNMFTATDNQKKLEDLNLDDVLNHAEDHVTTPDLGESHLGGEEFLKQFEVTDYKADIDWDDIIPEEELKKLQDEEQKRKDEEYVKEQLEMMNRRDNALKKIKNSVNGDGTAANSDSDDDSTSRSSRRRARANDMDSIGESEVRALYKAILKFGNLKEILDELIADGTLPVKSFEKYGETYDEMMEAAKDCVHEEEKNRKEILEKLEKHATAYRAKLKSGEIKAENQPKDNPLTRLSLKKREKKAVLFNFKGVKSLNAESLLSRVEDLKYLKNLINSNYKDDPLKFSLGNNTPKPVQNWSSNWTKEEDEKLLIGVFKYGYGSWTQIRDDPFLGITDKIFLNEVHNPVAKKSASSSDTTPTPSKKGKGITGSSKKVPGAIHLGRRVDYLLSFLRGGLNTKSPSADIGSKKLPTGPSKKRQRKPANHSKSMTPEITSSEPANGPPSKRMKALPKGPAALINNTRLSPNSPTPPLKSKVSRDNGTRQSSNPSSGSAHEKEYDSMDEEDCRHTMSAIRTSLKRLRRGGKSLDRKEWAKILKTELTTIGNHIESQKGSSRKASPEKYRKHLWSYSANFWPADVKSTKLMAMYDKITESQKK

Turning to `CCN1CCN(C2CCN(Cc3c(C)noc3C)CC2)C1=O`, the Percent Effect in assay [1] is -8.32%; in assay [2] it was 15.2%; in assay [3] it was -5.02%; in [4] it was 13.7%; with Trypanosoma cruzi it was 4.44%; in [5], -0.38%. Besides, the Percent Effect in assay [6] is 6.8%; in the assay listed under Homo sapiens, 3.4%; in assay [7], 6.4%; in assay [8] it was 16.5%; in [9], -7.48%.
Regarding `O=C(c1cc(C2CC2)[nH]n1)N1CCN(Cc2ccsc2)CC1`, the Percent Effect in assay [1] is -5.68%; in assay [2], 21.6%; in [3], -3.2%; in assay [4], 10.8%; with Trypanosoma cruzi it was 10.7%; in assay [5], 1.66%. Also, the Percent Effect in assay [6] was 14%; in the assay listed under Homo sapiens, 9.93%; in assay [7], 7.92%; in assay [8], 23.2%; in assay [9], -1.29%.
Regarding `COc1ccc(COCC(O)CNC(=O)c2cc(C)cc(C)c2)cc1` (stereo not given), the Percent Effect was -3.84% in [1]; 13.9% in [2]; 0.387% in [3]; -0.514% in assay [4]; 0.718% in the assay with Trypanosoma cruzi; -4.09% in assay [5]. The Percent Effect is 9.95% in assay [6]; 9.63% in the assay filed under Homo sapiens; 4.17% in [7]; 17.7% in [8]; -15.9% in [9].
Take `NCC(=O)N1CCCC(c2cncc(Nc3ncccn3)n2)C1` (stereo not given): the Percent Effect in assay [1] is -3.81%; in assay [2], 9.46%; in assay [3], 17.7%; in assay [4], 18%; with Trypanosoma cruzi, -2.57%; in assay [5], -3.48%. Also, the Percent Effect in assay [6] was 10.3%; in the assay filed under Homo sapiens, 5.7%; in [7], 5.38%; in assay [8] it was 11.7%; in [9] it was 2.63%.
Consider `CCc1nc(C2CCCN2C(=O)CCc2ccc3c(c2)OCO3)no1` (stereo not given), for which the Percent Effect in [1] was -3.47%; in assay [2], -5.41%; in assay [3], 2.98%; in assay [4] it was 5.83%; in the assay on Trypanosoma cruzi, 3.62%; in assay [5] it was -3.14%. Also, the Percent Effect in assay [6] is -6.46%; in the assay filed under Homo sapiens, 10.2%; in assay [7], 1.98%; in assay [8] it was 1.22%; in assay [9] it was 10.8%.
`CCn1cnnc1CNC(=O)N(C)Cc1ccc(F)c(F)c1`: the Percent Effect is -2.13% in assay [1]; 18.9% in assay [2]; -11.7% in assay [3]; 14.1% in assay [4]; 1.04% in the assay with Trypanosoma cruzi; -5.21% in assay [5]. The Percent Effect is 7.57% in assay [6]; 8.28% in the assay filed under Homo sapiens; 7.39% in [7]; 18.5% in assay [8]; -7.63% in assay [9].
With `COCCn1ccc(=O)c(OCC(=O)Nc2cccc(C(C)=O)c2)c1C`, the Percent Effect in [1] is -2.27%; in assay [2] it was 12%; in assay [3], 3.85%; in assay [4], 5.25%; in the assay with Trypanosoma cruzi it was 0.982%; in assay [5] it was -5.11%. For the same compound, the Percent Effect was 13.5% in assay [6]; -24.6% in the assay filed under Homo sapiens; 8.47% in [7]; 20.5% in assay [8]; -3.7% in assay [9].
For the compound `O=C(Nc1cccc(CN2CCOC2=O)c1)N1CCOCC1`, the Percent Effect was -1.28% in assay [1]; 1.39% in assay [2]; -4.85% in assay [3]; -10.5% in assay [4]; -4.76% in the assay on Trypanosoma cruzi; 3.09% in assay [5]. For the same compound, the Percent Effect in assay [6] is 12.6%; in the assay listed under Homo sapiens, 2.75%; in [7], 2.1%; in assay [8] it was 7.69%; in assay [9] it was -2.72%.
Regarding `Cc1cccc(-c2noc(CN3CC(n4cc(C)cn4)C3)n2)c1`, the Percent Effect in assay [1] is -0.775%; in [2], -13%; in assay [3], -3.33%; in assay [4], 7.4%; in the assay on Trypanosoma cruzi it was 5.24%; in assay [5] it was -2.85%. The Percent Effect in assay [6] is 27.4%; in the assay listed under Homo sapiens, 26.4%; in assay [7], 1.94%; in assay [8] it was 14.6%; in assay [9] it was -5.58%.
As for `Cc1cnccc1N1CCCN(C(=O)CCCS(N)(=O)=O)CC1`, the Percent Effect is -2.12% in assay [1]; 5.48% in assay [2]; 6.21% in [3]; 1.68% in [4]; 1.37% with Trypanosoma cruzi; 15.4% in assay [5]. Further, the Percent Effect in [6] is 8.87%; in the assay listed under Homo sapiens, -6.07%; in assay [7], 2.15%; in assay [8], 12.5%; in assay [9], 0.551%.
